High-throughput results as filed in PubChem BioAssay.
GPR151 activ: activates the human receptor GPR151; activation, % at 11.2 µM; PathHunter beta-arrestin GPR151 cells, luminescence; 1% of 650,000 active; Q8TDV0; AID 1508602; in the data active = activation above about 4.9%
Target sequence (Q8TDV0 whole entry, looked up): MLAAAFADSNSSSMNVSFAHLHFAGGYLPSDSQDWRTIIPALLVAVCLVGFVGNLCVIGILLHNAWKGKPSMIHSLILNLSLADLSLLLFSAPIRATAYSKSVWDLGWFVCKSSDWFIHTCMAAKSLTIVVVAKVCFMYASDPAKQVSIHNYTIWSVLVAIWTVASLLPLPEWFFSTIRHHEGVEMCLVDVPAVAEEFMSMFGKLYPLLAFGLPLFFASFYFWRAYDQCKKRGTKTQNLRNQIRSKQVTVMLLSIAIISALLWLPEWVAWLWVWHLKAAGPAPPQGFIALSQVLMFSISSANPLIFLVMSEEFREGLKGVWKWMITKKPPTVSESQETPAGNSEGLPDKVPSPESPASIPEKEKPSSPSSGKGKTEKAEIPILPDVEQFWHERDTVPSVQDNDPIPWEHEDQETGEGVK
FBW7 activator: human FBW7 E3 ligase activation, primary screen. AlphaScreen FBW7–phospho-cyclin E peptide binding, activator screen. normalized activity (activation), % at 26.1 µM. 0.13% of 650,000 active; in the data active = normalized activity above about 1.9%;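 note: purified mutant Fbw7 with reduced substrate affinity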
MITF primary: inhibitors of human MITF; AlphaScreen MITF homodimerization, bead proximity signal; inhibition, % at 2.6 µM; 0.91% of 650,000 active; AID 1259374; in the data active = inhibition above about 50%
TEAD-YAP block: TEAD-YAP interaction inhibition | HEK-TIYL cells, TEAD-Gal4/YAP UAS-luciferase luminescence | inhibition, % at 9.12 µM | 1.4% of 640,000 active | AID 1259422; in the data active = inhibition above about 32%
MITF inh conf: human MITF inhibition, confirmation; 16% of 4,700 active; shares compounds with MITF primary; inhibition, % at 2.6 µM; AlphaScreen MITF homodimerization, biotin/His-MITF beads; AID 1259372;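 active = inhibition above a cutoff derived from the DMSO control wells, cut at about 28% in these data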;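 note: inhibitors lower the bead chemiluminescence by keeping MITF from dimerizing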
AS interf DR: AlphaScreen optical interference, dose response counter-screen. shares compounds with MITF primary. AlphaScreen optical interference counterscreen, cell-free. IC50, µM. 6% of 480 active. AID 1259373; call rule not given here
AS interf ctr: optically interferes with AlphaScreen signal; AID 1259376; 7.6% of 4,700 active; shares compounds with MITF primary; inhibition, % at 2.6 µM; LysRS AlphaScreen counterscreen, signal interference, triplicate;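 active = inhibition above a cutoff derived from the DMSO control wells, cut at about 30% in these data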
Hits are given with their value; . = inactive; / = no result shown. In the library only some 3.4% were active in any assay of this set; here they are far more common.

SMILES	GPR151 activ	FBW7 activator	MITF primary	TEAD-YAP block	MITF inh conf	AS interf ctr	others
Cc1ccc(C(=O)Nc2ccc([N+](=O)[O-])cn2)o1	.	.	80	.	69	.	AS interf DR=.
c1cn2cc(Cc3nnc4n3CCC4)nc2s1	.	.	79.7	.	.	.
Fc1ccc(-c2cc(NCCCn3ccnc3)nc(-c3cccnc3)n2)cc1	.	.	54	.	31	39
CN(CC(=O)Nc1cccc(F)c1)CC(=O)Nc1ccc2c(c1)OC(F)(F)O2	.	.	.	.	/	/
COc1ccc(CN2CCN(C(=O)c3ccccc3F)CC2)cc1Br	.	.	54	.	.	.
OC(COc1ccccc1)CN1C2=NCCN2c2ccccc21 (centres undefined)	.	.	.	.	/	/
CN(C)CCN(C(=O)OCc1ccccc1)c1cc(-c2cn[nH]c2)ccc1NC(=O)OCc1ccccc1	.	.	57.5	.	56.0	.	AS interf DR=.
CCN(CC)C1CCN(C2CCC(=O)N(Cc3cc4c(cc3Cl)OCO4)CC2)C1 (centres undefined)	.	.	.	.	/	/
O=C(Cc1ccc(F)cc1)NCCc1ccc(F)cc1	.	.	.	.	/	/
CCSc1nnc(NC(=O)c2c(-c3ccccc3Cl)noc2C)s1	.	.	114	.	.	.
Cc1n[nH]c(C)c1CCc1nc2c3ccccc3nc(NCCN3C(C)CCCC3C)n2n1 (centres undefined)	.	.	.	.	/	/
c1ccc(CN2CCN(C3CCCC3)CC2)cc1	.	.	75	.	.	.
C=CCc1cc(C)ccc1OCCNC(C)C	.	.	88	.	.	.
COc1ccc(CN2CCN(Cc3ccc(C)cc3)CC2)c(OC)c1	.	.	79	.	.	.
COc1cc(CN2CCN(Cc3cccc(C)c3)CC2)c([N+](=O)[O-])cc1OC	.	.	72.6	.	.	.
Cc1cccc(-n2nc([N+](=O)[O-])c(=Nc3ccc(F)cc3)n2O)c1	.	.	72	.	.	.
CCCCNC(=O)c1ccc2c(c1)NC(=O)C(CS(=O)(=O)Cc1ccccc1Cl)N2 (centres undefined)	.	.	.	.	/	/
O=C(CNCCCN1CCOCC1)Nc1ccc(N2CCCCC2)cc1	.	.	.	.	/	/
Cc1ccc(S(=O)(=O)N2CCN(C(C)CC(=O)O)CC2)cc1 (centres undefined)	.	.	65	.	.	.
CCc1ccc(CN2CCN(C(=O)c3ccccc3F)CC2)cc1	.	.	50.8	.	.	.
Nc1ccc2nc(-c3cc(O)ccc3N)[nH]c2c1	.	.	.	.	/	/
COc1cccc(C(=O)N2CCN(Cc3ccc(C)cc3)CC2)c1	.	.	58	.	.	.
COc1cc(CN2CCN(C3CCCC3)CC2)cc(OC)c1OC	.	.	65	.	28	.	AS interf DR=.
CC1CCCCC1NC(=O)Cc1ccc(NC2=NC3CS(=O)(=O)CC3S2)cc1 (centres undefined)	.	.	.	.	/	/
Cc1ccc(OCCOCCN2CCN(C)CC2)c(C(C)(C)C)c1	.	.	56	.	.	.
SMILES	GPR151 activ	FBW7 activator	MITF primary	TEAD-YAP block	MITF inh conf	AS interf ctr	others
COc1cc(-c2cn[nH]c2)cc2c(N(C)C)nc(C3COc4ccccc4O3)nc12 (centres undefined)	.	.	.	.	/	/
C=CCn1c(SCC(=O)NC23CC4CC(CC(C4)C2)C3)nc2sc3c(c2c1=O)CCC3	.	.	.	.	/	/
COc1ccc(S(=O)(=O)/N=C2/C=C(Nc3ccccc3)C(=O)c3ccccc32)cc1	.	.	.	.	/	/
COC(=O)c1ccc(NC(=O)COc2cccc(C)c2C)cc1	.	.	.	.	/	/
O=[N+]([O-])c1ccc(CN2CCN(C/C=C/c3ccccc3)CC2)o1	.	.	65	.	.	.
Cc1cc(N)c(O)c2ncccc12	.	.	81	.	104	101
S=C(Nc1ccc(Cl)cc1)N(Cc1ccccc1)Cc1cccs1	.	.	.	.	/	/
c1ccc(CNc2nc(NCc3cccnc3)nc3c2ncn3-c2ccsc2)cc1	.	.	.	.	/	/
COc1cc2nc(Nc3ccc(N4CCOCC4)cc3)nc(Nc3ccc(N4CCOCC4)cc3)c2cc1OC	.	.	.	.	/	/
O=C(NCCCn1ccnc1)C(=O)NCC1OCCCN1S(=O)(=O)c1ccccc1 (centres undefined)	.	.	66	.	35	45
O=C(CNCCN1CCCCC1)Nc1ccccc1N1CCOCC1	.	.	86	.	.	.
